Laboratory results taken from PubChem BioAssay (NCI).
Compounds without any hit were thinned out: in the full panel of roughly 83,000, 20% have a hit.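 48-hour exposure, single concentration, 96-well plates; percent growth endpoint where 0 means no net growth. Active: below 10.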 Values without a mark were called inactive. Calls of active or inactive are those of the source.

tested on: ACHN renal; test: NCI-60 one-dose screen, 48 h (100 = growth as untreated, 0 = no growth, -100 = all killed); conditions: 10 µM unless noted
Description: Growth inhibition of the ACHN human tumor cell line is measured as a screen for anti-cancer activity. Cells are grown in 96 well plates and exposed to the test compound for 48 hours. Compounds are tested at a single concentration, which is 10^-5 M for most compounds. The reported endpoint is percent growth (GI% or GIPRCNT), where numbers from 0 - 100% represent growth inhibition, and numbers from -100% - 0 represent cell death. For example, a value of 40 represents 60% growth inhibition. A value of 0 means no net growth occurred over the course of the experiment. A value of -40 indicates 40% of cells at the beginning of the experiment died by the end of the experiment. A value of -100 means all cells are dead at the end of the experiment.
NCI-60 Human Tumor Cell Lines Screen was performed using the standard one-dose NCI protocol, which is described in more detail at https://dtp.cancer.gov/discovery_development/nci-60/default.htm.
Compounds with GIPRCNT values below 10 were considered active. Activity score was based on GIPRCNT using the following formula: […]
Score is 0 for GIPRCNT values of 100 or above, 50 for GIPRCNT values of 0, and 100 for GIPRCNT values of -100.

Row | Compound | growth
1 | CCc1nc2ccccc2[nH]1 | 108%
2 | O=C(NCCOCCOCCOCCNC(=O)c1cc2c(o1)C(=O)c1ccccc1C2=O)NC12CC3CC(CC(C3)C1)C2 | 0.47% (active)
3 | CC[C@]1(O)C[C@H]2CN(CCc3c([nH]c4ccccc34)[C@@](C(=O)OC)(c3cc4c(cc3OC)N(C=O)[C@H]3[C@@](O)(C(=O)OC)[C@H](OC(C)=O)[C@]5(CC)C=CCN6CC[C@]43[C@@H]65)C2)C1 | 36.3%
4 | CS(=O)(=O)c1ccc(N/N=C/c2c(-c3ccc(S(C)(=O)=O)cc3)[nH]c3ccc(F)cc23)cc1 | 48.2%
5 | CCCCCCCC/C=C/CCCCCCCC1=NCC[N+]1(CCO)CCO | 82.2%
6 | N#C/C(=C\c1ccc2c(c1)OCO2)n1nnc2ccccc21 | 22.9%
7 | Nc1nc(N)c(-c2ccc(Cl)cc2)c(/C=C/c2ccc([N+](=O)[O-])cc2)n1 | 90.8%
8 | O=C(O)c1ccc(CO)o1 | 105%
9 | COc1cc(NC(=O)c2cc(O)c(CC=C(C)C)c(O)c2)cc2c1O[C@]1(C)CC[C@@H](O)C(C)(C)[C@H]1C2 | 36.2%
10 | CCNCCNc1cc(-c2ccc(C(F)(F)F)cc2)c(C#N)c2nc3cc(Cl)c(Cl)cc3n12 | -100% (active)
11 | C=C(C)[C@@H]1CC[C@]2(CNCCO)CC[C@]3(C)[C@H](CC[C@@H]4[C@@]5(C)CCC(N)[C@@](C)(CO)[C@@H]5CC[C@]43C)[C@@H]12 (stereo not given in full) | 54.4%
12 | Nc1ccc(CCCCc2ccccc2)c(Cl)c1 | 94.2%
13 | CNC(=O)c1cc(Oc2ccc3nc(NC(=O)Nc4cc(C(F)(F)F)cc(C(F)(F)F)c4)sc3c2)ccn1 | -52.9% (active)
14 | CC(C)(C)Nc1c(-c2c3ccccc3cc3ccccc23)nc2ccccn12 | 77.8%
15 | CN(C)c1ccc(-c2cc(-c3ccc(Nc4nc(Nc5ccccc5)nc(Nc5ccc(Cl)cc5)n4)cc3)nc(N)n2)cc1 | 46.3%
16 | C[C@@H]1C(=O)N(C[C@H](Cc2ccccc2)NC(=O)OCc2ccccc2)[C@]1(Cc1ccccc1)C(=O)OC(C)(C)C | 75.2%
17 | O=C(/C=C/C12c3ccccc3C(c3ccccc31)C1C(=O)N(c3ccccc3)C(=O)C12)c1ccccc1 (stereo not given) | -15% (active)
18 | Clc1ccc(-c2nc(NCCc3ccccc3)nc3c(NCCc4ccccc4)cnn23)cc1 | 98.7%
19 | Cc1nc(Nc2ccc(NC(=S)Nc3ccccc3)cc2)nc2nc(SCc3ccccc3)[nH]c(=O)c12 | 107%
20 | Fc1ccc(Nc2ccc3cc(OCCCN4CCOCC4)ccc3n2)cc1F | 67.2%

Row | Compound | growth
21 | N#Cc1c(N)nc2c(nnn2-c2cccc(Br)c2)c1N | 99%
22 | COc1ccc(N=c2nc3sc4cc(Cl)ccc4n3c(N)c2C#N)cc1 | 98.2%
23 | C=CC(=O)Nc1cccc(C)c1Nc1cc(-c2cccnc2Cc2c(C)c(OC)cc(OC)c2C)ncn1 | 29.7%
24 | O=S(=O)(Nc1ccsc1-c1nc(-c2ccccc2)no1)c1cc(Cl)cc(Cl)c1 | 98.2%
25 | O=C(Nc1ccccc1)c1sc(-c2cccc(C(F)(F)F)c2)cc1O | 79.5%
26 | Cc1nc(Nc2ccc(NC(=S)Nc3ccccc3)cc2)nc2nc(Nc3cccc(Cl)c3)[nH]c(=O)c12 | 96.7%
27 | NS(=O)(=O)Oc1ccc(NC(=O)C23CC4CC(CC(C4)C2)C3)cc1Cl | 96.1%
28 | O=C1NC(=S)S/C1=C\N1N=C(c2ccc(Cl)cc2)CC1c1ccc(F)cc1 (stereo not given) | 87.2%
29 | CC(C)c1ccc(NC(=O)Cc2ccc(Nc3ncnc4cc(-c5cnn(CCN(C)C)c5)ccc34)cc2)cc1 | -71.5% [30 µM] (active)
30 | Cc1c2c(cn1Cc1ccccc1)CCc1cn(C)nc1-2 | 80.3%
31 | COc1ccc(C2=NC(=O)NC2c2ccc(OC)cc2)cc1 (stereo not given) | 83.2%
32 | CCOC(=O)c1cnn2c(-c3ccc(Cl)cc3)nc(NCc3ccccc3)nc12 | 13.7%
33 | CN1CCC(=C2c3ccccc3C=Cc3ccccc32)CC1 | 84.4%
34 | C=C1C(=O)O[C@H]2[C@H]1CC/C(COC(=O)/C=C\C(=O)NCc1ccc(Cn3c(=O)sn(-c4ccc(Cl)cc4)c3=O)cc1)=C\CC[C@@]1(C)O[C@@H]21 | -100% (active)
35 | CNC(=O)c1cc(Oc2ccc3nc(Nc4cc(Cl)cc(Cl)c4)ccc3c2)ccn1 | 62.6%
36 | CO/C(=C1/NC(=O)C(Cc2ccc(O)c(Br)c2)N(C)C(=O)C(C)NC(=O)CCC/C=C(\C)CCC(C)OC1=O)c1ccccc1 (stereo not given) | -34.7% (active)
37 | CCCCN1CCN(c2ccc3nc(-c4ccc5nc(-c6ccc(OCC)c(OCC)c6)[nH]c5c4)[nH]c3c2)CC1 | 12.7%
38 | O=C1N/C(=N/O)S/C1=C/c1cn(-c2ccccc2)nc1-c1ccccc1 | 100%
39 | COC(=O)[C@]12CC[C@@H](C)[C@H](C)[C@@H]1C1=CC[C@@H]3[C@@]4(C)C(C=O)=C[C@@](C)(CO)C4=CC[C@@]3(C)[C@]1(C)CC2 | 17.1%
40 | C=C1C(=O)O[C@H]2[C@H]1CC/C(Cn1cc(CNCCc3c[nH]c4ccc(Cl)cc34)nn1)=C\CC[C@@]1(C)O[C@@H]21 | 54%
